Several values for one entry are separate records, joined by “and”; a condition that tells them apart may be missing. Identical values can stand only once. Records with an inconclusive call do not appear. Activity calls are given as the source filed them. Unless noted, the call rests on the fitted dose curve; in most records, active means well fitted curve in the direction sought with a large enough effect; inconclusive means small, poorly fitted or top-dose-only effect, or another doubt; inactive means no such curve, though single readings can be large; an effect the other way counts as inactive or inconclusive.
How the values were obtained:
[1] = biological target: Cellular tumor antigen p53 (Homo sapiens) (UniProt P04637); assay: Primary qHTS for small molecule compounds that upregulate eGFP-tagged delta133p53alpha (in N-terminal) cells. (AID 2060322); settings: NCI-H358 eGFP-delta133p53alpha fluorescence, 24 h; activation: active compounds read high;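 further: series mostly up to about 56 µM; 0% = DMSO vehicle and 100% = reference activator; nearly all actives have a fitted effect of over 75% in size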
Method in brief: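 NCI-H358 cells pre-induced 24 h with 10 ng/ml doxycycline to express N-terminal eGFP-delta133p53alpha, then dosed 24 h at 37C without doxycycline; fixed, Hoechst-stained, GFP intensity by laser scanning cytometry, normalized to DMSO (0%) and 57.5 uM 5-azacytidine (100%).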

[2] = biological target: Cellular tumor antigen p53 (Homo sapiens) (UniProt P04637); assay: Primary qHTS for small molecule compounds that upregulate eGFP-tagged delta133p53alpha (in C-terminal) cells. (AID 2060324);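 further: 0% = DMSO wells and 100% = 57.5 µM 5-azacytidine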
Method in brief: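 C-terminal eGFP-tagged delta133p53alpha NCI-H358 line; dox-induced (100 ng/ml, 24 h) then plated without dox; compounds pinned in titration, 24 h 37 °C/5% CO2; PFA fix, Hoechst nuclei; GFP by LSC.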

[3] = biological target: Aldehyde dehydrogenase, mitochondrial (Homo sapiens) (UniProt P05091); assay: qHTS for Inhibitors of the Aldehyde Dehydrogenase Family (ALDH2) Validation screens (AID 2061302; active means well fitted inhibition curve with a large enough effect; title and protocol of this record describe different tests;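 further: plate controls were DMSO vehicle for no effect and maximal DPI positive control response for full effect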)
[4] = biological target: Retinaldehyde dehydrogenase 3 (Homo sapiens) (UniProt P47895); assay: qHTS for Inhibitors of the Aldehyde Dehydrogenase Family (ALDH1A3) Validation screen (AID 2061312); further: on the % scale 0 is the no-effect control and ±100 the full control effect; nearly all actives have a fitted effect of over 45% in size

Sequence of Cellular tumor antigen p53 (Homo sapiens) (P04637 whole entry, looked up): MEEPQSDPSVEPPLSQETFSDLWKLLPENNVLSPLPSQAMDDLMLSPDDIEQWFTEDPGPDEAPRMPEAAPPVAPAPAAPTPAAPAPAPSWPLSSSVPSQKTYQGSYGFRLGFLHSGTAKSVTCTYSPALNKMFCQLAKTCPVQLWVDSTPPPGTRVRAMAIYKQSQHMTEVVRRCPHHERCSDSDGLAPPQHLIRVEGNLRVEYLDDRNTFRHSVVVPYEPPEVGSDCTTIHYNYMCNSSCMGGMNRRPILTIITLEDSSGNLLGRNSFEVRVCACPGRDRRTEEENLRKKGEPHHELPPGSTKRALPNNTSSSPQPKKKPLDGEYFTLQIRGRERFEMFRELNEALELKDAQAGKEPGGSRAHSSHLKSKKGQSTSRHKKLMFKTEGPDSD

CNC(=O)[C@H]1O[C@@H](n2cnc3c(NCc4ccc(N)cc4)ncnc32)[C@H](O)[C@@H]1O
inactive: activation [1] -32.5% | Potency [2] | Potency [3] | Potency [4]

CCN(CC)CCCN(c1ccccc1)C1Cc2ccccc2C1
inactive: activation [1] -2.82% and -37.7% | Potency [2] | Potency [3] | Potency [4]

NC[C@H]1O[C@@H](n2cnc3c(N)ncnc32)[C@H](O)[C@@H]1O
inactive: activation [1] 4.39% | Potency [2] | Potency [3] | Potency [4]

O=C(c1ccc(Cl)cc1)N1CCN(c2ccc([N+](=O)[O-])c3ncccc23)CC1
inactive: activation [1] -9.46% | Potency [2] | Potency [3] | Potency [4]

O=C(O)CCCC[C@@H]1CCSS1
inactive: activation [1] -13.5% | Potency [2] | Potency [3] | Potency [4]

CN(C(=O)CCCOc1ccc2[nH]c(=O)ccc2c1)C1CCCCC1
inactive: activation [1] -9.21% and -37.7% | Potency [2] | Potency [3] | Potency [4]

Cn1c(=O)c2[nH]c(-c3ccccc3)nc2n(C)c1=O
inactive: activation [1] -37% | Potency [2] | Potency [3] | Potency [4]

O=[N+]([O-])c1ccc(CSc2ncnc3c2ncn3[C@@H]2O[C@H](CO)[C@@H](O)[C@H]2O)cc1
inactive: activation [1] -20.8% | Potency [2] | Potency [3] | Potency [4]

CCN(CC)CCOC(=O)c1ccc(N)cc1
inactive: activation [1] -14.2% and -16.3% | Potency [2] | Potency [3] | Potency [4]

CN(C)CCC(c1ccc(Cl)cc1)c1ccccn1 (configuration not stated)
inactive: activation [1] -24.5% | Potency [2] | Potency [3] | Potency [4]

C=CC(C)=C[C@@]1(C)SC(=O)C(C)=C1O
inactive: activation [1] 0.958% | Potency [2] | Potency [3] | Potency [4]

C[N+](C)(C)CC=O
inactive: activation [1] -21.7% | Potency [2] | Potency [3] | Potency [4]

NCCCS(=O)(=O)O
inactive: activation [1] 14.5% | Potency [2] | Potency [3] | Potency [4]

CC(/C=C/c1cccc(Oc2ccc(F)cc2)c1)N(O)C(N)=O (configuration not stated)
inactive: activation [1] -36% | Potency [2] | Potency [3] | Potency [4]

N[C@@H](Cc1ccc(F)cc1)C(=O)O
inactive: activation [1] -38.4% | Potency [2] | Potency [3] | Potency [4]

Nc1nc(Cl)nc2c1ncn2[C@@H]1O[C@H](CO)[C@@H](O)[C@H]1O
inactive: activation [1] -6.39% | Potency [2] | Potency [3] | Potency [4]

C[C@H](CS)C(=O)N1CCC[C@H]1C(=O)O
inactive: activation [1] 1.67% and -24.1% | Potency [2] | Potency [3] | Potency [4]

CNCCc1cnc(CCC(c2ccccc2)c2ccccc2)[nH]1
inactive: activation [1] -38.1% | Potency [2] | Potency [3] | Potency [4]

— PubChem BioAssay (NCATS)
